Most compounds without a hit are left out; they make up all but 2.4% or so of the library.
PABP polyA inh: blocks human PABP binding to poly(A) RNA; P11940; fluorescence polarization; inhibition, % at 35 µM; 1% of 290,000 active; AID 2014;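 further: calls also rest on retests at 20 µM and on dose response follow-up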
Target sequence (P11940 whole entry, looked up): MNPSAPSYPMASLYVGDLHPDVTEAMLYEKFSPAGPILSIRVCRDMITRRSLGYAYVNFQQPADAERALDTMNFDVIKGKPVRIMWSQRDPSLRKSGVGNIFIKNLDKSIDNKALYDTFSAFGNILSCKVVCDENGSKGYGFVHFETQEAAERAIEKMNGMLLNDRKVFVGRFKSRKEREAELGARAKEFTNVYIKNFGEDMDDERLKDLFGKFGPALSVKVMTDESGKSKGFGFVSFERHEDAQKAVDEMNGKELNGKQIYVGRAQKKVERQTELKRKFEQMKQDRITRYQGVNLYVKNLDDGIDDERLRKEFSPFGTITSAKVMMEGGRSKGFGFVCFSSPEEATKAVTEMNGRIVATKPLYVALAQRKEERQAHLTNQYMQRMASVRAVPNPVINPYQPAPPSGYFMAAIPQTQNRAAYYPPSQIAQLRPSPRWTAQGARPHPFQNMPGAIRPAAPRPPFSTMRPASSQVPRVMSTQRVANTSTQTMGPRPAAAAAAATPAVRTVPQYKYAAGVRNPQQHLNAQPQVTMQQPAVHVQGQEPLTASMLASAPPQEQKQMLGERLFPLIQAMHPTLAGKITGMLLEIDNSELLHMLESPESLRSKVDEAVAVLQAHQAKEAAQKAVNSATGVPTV
PERK inhibitor: blocks human PERK kinase; 0.17% of 220,000 active; CHO PERK-DD fusion, SEAP luminescence translation reporter; inhibition, % at 5.6 µM;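 active means inhibition above the mean inhibition of all tested compounds plus 3 SD, set separately per screening campaign, cut at about 2.9% in these data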;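 further: PERK kinase domain activated by AP20187 dimerizer at 100 nM; 0% = DMSO with dimerizer and 100% = rapamycin at 8.4 µM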
PABP1 MLLE inh: blocks PAM2 peptide binding to the PABP1 MLLE domain. P11940. GST-MLLE / FITC-PAM2 fluorescence polarization. inhibition, % at 20 µM. 0.36% of 360,000 active. AID 588489; in the data active means inhibition above about 35%, passing the limit was not always enough;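 further: plate controls were DMSO wells with GST-MLLE for no effect and wells lacking GST-MLLE protein for full effect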
M18AAP inhibitor: blocks P. falciparum M18 aspartyl aminopeptidase; inhibition, % at 7.35 µM; recombinant PfM18AAP, H-Glu-NHMec fluorogenic cleavage; 1.2% of 290,000 active;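 active means inhibition above the campaign mean inhibition over all tested compounds plus 3 SD, cut at about 28% in these data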;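 further: 0% = plate median of test compound wells and 100% = 2 mM ZnCl2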
eIF4H inh: inhibitors of RNA binding by human eIF4H. AID 2012. eIF4H fluorescence polarization binding assay. Q15056. inhibition, % at 35 µM. 0.94% of 290,000 active;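 further: calls also rest on retests at 20 µM and on dose response follow-up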
eIF4E-4G inh: eIF4E/eIF4G interaction inhibition in translation initiation; P63073+Q04637; TR-FRET eIF4E-eIF4GI(517-606) binding, 2 h; inhibition, % at 21.7 µM; 0.37% of 220,000 active; AID 782;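 active means inhibition above about 30%, limit read from the data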;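 further: 0% = full FRET control wells and 100% = background wells lacking eIF4GI fragment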
* marks the source's active call; other numbers are inactive results; i = inactive; ? = inconclusive; nt = no result shown; + = active, no number. Unless noted, how the calls were made is not given here.

SMILES	PABP polyA inh	PERK inhibitor	PABP1 MLLE inh	M18AAP inhibitor	eIF4H inh	eIF4E-4G inh
COC(=O)c1cc(OC)c(OC)cc1NC(=O)CN1C(=O)c2ccccc2C1=O	-4	0	-4	7	-5	5
Cc1cccc(-c2noc(CN(C(=O)c3ccc4c(c3)OCO4)C(C)C)n2)c1	8	1	-1	-5	-3	nt
CCC(C(=O)NC(C)CCc1ccco1)n1nc(C)n2c(cc3occc32)c1=O (centres undefined)	2	-1	-3	5	0	50*
Oc1ccc(-c2csc(Nc3ncccn3)n2)c(O)c1	10	0	10	18	8	-5
CCOC(=O)N1CCN(CC(O)COc2ccccc2[N+](=O)[O-])CC1 (centres undefined)	5	nt	-12	1	4	nt
Cc1nnc(NC(=O)C2CC(=O)N(c3ccc4c(c3)OCCO4)C2)s1 (centres undefined)	nt	nt	12	nt	nt	nt
CCN1CCN(C(=O)C(=O)c2cn(CC(=O)N3CCCC3)c3ccccc23)CC1	-3	nt	-2	-8	-7	nt
CCN(CC(=O)NCc1ccc(Cl)cc1)C(=O)CSc1ccc(Br)cc1	6	nt	-5	2	5	nt
O=C(NC1CC1)C1CCN(C2CCN(C(=O)Cc3ccc(F)cc3)CC2)CC1	-3	1	9	5	-6	4
COCCNC(=O)CN(c1ccc(F)cc1)S(=O)(=O)c1ccc2c(c1)OCCO2	4	nt	7	-5	3	nt
C=CCn1c(SCC(=O)c2ccc(O)c(O)c2)nnc1-c1cccc(C)c1	nt	nt	-82	nt	nt	nt
O=C1OC2(CCCC2)OC(=O)C1=Cc1c[nH]c2ccccc12	109*	0	-15	-5	?	-5
CSc1ncccc1C(=O)OCC(=O)N(C)c1c(N)n(Cc2ccccc2)c(=O)[nH]c1=O	nt	nt	-3	nt	nt	nt
O=C(c1ccccc1)c1ccccc1N1C(=O)C=CC1=O	5	1	39*	-85	-11	-2
CN1/C(=C/C=C/c2n(C)c3cc([N+](=O)[O-])c([N+](=O)[O-])cc3[n+]2C)C(C)(C)c2ccccc21	nt	nt	-50	nt	nt	nt
CCCN=C1N(CC)C[C@@H]2[C@@H]3C(=O)N(C)C(=O)[C@@H]3[C@](CC)(C(=O)OC)N12	nt	nt	-9	nt	nt	nt
O=C(CSc1nnnn1-c1ccc2c(c1)OCCO2)N1CCN(C(=O)c2ccco2)CC1	-1	0	-3	-3	-6	-3
Cc1ccc(C2=NC(=O)/C(=C/c3cc(O)c(O)c(Br)c3)S2)cc1	4.2*	1	5	48*	56*	7
COc1ccc(C(=O)N2CCOC2CNC(=O)C(=O)NCc2ccccc2)cc1 (centres undefined)	nt	nt	1	nt	nt	nt
CC(C)C[C@H](NC(=O)c1nc[nH]c1C(=O)NCCCCCNC(=O)OC(C)(C)C)C(=O)OCc1ccccc1	0	1	-1	3	21	0
CCOC(=O)C(C)Sc1ccc2nnc(-c3ccc(F)cc3)n2n1 (centres undefined)	-3	-1	-10	-8	-6	51*
O=C(NCCc1ccccn1)C1CCCN1S(=O)(=O)c1ccc(Cl)cc1 (centres undefined)	-8	nt	-1	-6	-4	nt
CNC(=O)COC(=O)c1ccc2c(c1)S(=O)(=O)c1ccccc1C2=O	0	nt	-15	6	-13	nt
Cc1ccc(-n2[nH]c(C)c(/C=N/n3c(C)nc4ccccc4c3=O)c2=O)cc1	14	1	5	-7	3	1
Cn1c(=O)c2c(ncn2CC(=O)N/N=C/C=C/c2ccco2)n(C)c1=O	102*	2	-1	6	99*	4
SMILES	PABP polyA inh	PERK inhibitor	PABP1 MLLE inh	M18AAP inhibitor	eIF4H inh	eIF4E-4G inh
Cc1cc(=O)n2nc(-c3ccccc3)sc2n1	65*	1	-3	-2	56*	10
COc1ccc([N+](=O)[O-])cc1/C=N/NC(=O)CNC(=O)C(c1ccccc1)c1ccccc1	+	0	-3	8	84*	-4
Cc1onc(-c2c(Cl)cccc2Cl)c1C(=O)NCCc1ccncc1	-1	nt	-7	-6	2	nt
CC(C)(C)C1CCC(=NNc2nc3ccccc3[nH]2)CC1 (centres undefined)	51*	-1	-18	17	13	0
Cc1c(NS(=O)(=O)c2cc(C(=O)NCc3ccco3)cc(Cl)c2Cl)c(=O)n(-c2ccccc2)n1C	nt	nt	-12	nt	nt	nt
CCN(CC)CCCN1C(=O)C(O)=C(C(=O)c2ccc(C)o2)C1c1ccc(C)o1 (centres undefined)	120*	0	0	9	18	-2
COc1ccc(-n2c(Cn3nnc4ccccc43)nnc2SCC(=O)O)cc1	18	0	-4	-9	-5	5
CCCCC(=O)N1CCN(c2ccc(OC)cc2[N+](=O)[O-])CC1	-2	1	-2	-2	6	-10
O=C(/C=C/c1ccc([N+](=O)[O-])cc1)/C=C/c1ccco1	50*	nt	-21	3	61*	nt
Nc1ccc(N)c(C(=O)O)c1	nt	nt	55	nt	nt	94*
Cc1ccc(C2C3CN(C(C)C)CC=C3C(C#N)=C(N)C2(C#N)C#N)cc1 (centres undefined)	?	nt	151	nt	?	-7
CCOC(=O)c1sc(=S)n(C)c1NC(=O)c1ccccc1Cl	5	0	43*	2	1	-1
O=C(CSc1nc(O)cc(=O)n1-c1ccccc1)Nc1ccc2c3c(cccc13)CC2	69*	0	12	1	71*	3
CCOC(=O)c1cn(-c2nc(-c3ccc(Cl)cc3)cs2)c2c(F)c(N3CC(C)OC(C)C3)c(F)cc2c1=O (centres undefined)	-5	3.2*	nt	0	-2	2
COc1cc(NC(C)C(=O)N2CC(C)OC(C)C2)cc(OC)c1 (centres undefined)	51*	-1	2	10	?	-2
O=C(COc1ccc2cc(Br)ccc2c1Br)N1CCOCC1	1	nt	-3	6	1	nt
COc1ccc(CNC(=O)C2CSC(=O)C2)cc1 (centres undefined)	0	0	13	-7	-8	8
CC(C)CC(NC(N)=O)C(=O)NCc1ccccc1Cl (centres undefined)	5	0	1	0	3	-1
CC(C)c1nc(SCC(=O)N2CCCCC2)c2c(=O)n(C)c(=O)n(C)c2n1	nt	nt	-11	nt	nt	nt
C/C(=N\OC(=O)c1ccccc1F)c1nccs1	9	3.4*	-14	1	2	-2
CCOC(=O)C1CCCN(C(=O)c2ccc(-c3ccc([N+](=O)[O-])cc3)o2)C1 (centres undefined)	nt	nt	41*	nt	nt	nt
Cc1ccc2c(c1)N(C)/C(=C/c1cccc[n+]1CCO)S2	66*	nt	-133	2	-2	nt
CC1=NOC(=O)/C1=C\c1ccc(-c2ccc(Cl)cc2Cl)o1	6	1	-1	15	55*	-23
N#C/C(=C/c1ccc(OCc2ccc(C(=O)O)cc2)cc1)C(=O)Nc1ccccc1	51*	nt	-130	-3	21	nt
Cc1ccc2nc(NNC(=O)c3ccc4c(c3)OCCO4)sc2c1	7	-1	-151	17	0	1
COCCn1cnnc1SCC(=O)Nc1ccccc1C(=O)Nc1ccc2c(c1)OCO2	52	0	-5	2	5.6*	0

Source: PubChem BioAssay
